Source: PubChem BioAssay (Tox21)
Calls of active or inactive are those of the source. Calls come from the whole dose curve; as a rule, active = well fitted cell-killing curve with a large enough effect in the repeat runs; inconclusive = weak or mixed curves, or effect the other way; inactive = flat fitted curve, though single readings scatter.

Experiment: qHTS assay to identify small molecule HDAC inhibitors - cell viability counter screen (AID 1259365); note: nearly all actives have a fitted effect of over 50% in size
Conditions: HCT-116 viability, CellTiter-Glo ATP luminescence, 2 h; series mostly up to 92.4 µM; activity change, negative = cytotoxicity: at the top concentration
Excerpt: U.S. Tox21 Program National Center for Advancing Translational Sciences [NCATS] NIH Chemical Genomics Center [NCGC] U.S. Environmental Protection Agency [EPA] National Institutes of Environmental Health Sciences [NIEHS] National Toxicology Program [NTP] U.S. Food and Drug Administration [FDA] Tox21 Assay Overview: Histone deacetylases (HDACs) are a group of epigenetic enzymes that regulate gene expression by histone deacetylation. HDACs are capable of introducing epigenetic modifications and such aberrations contribute to the onset and progression of several human diseases, thus making HDACs a popular therapeutic target. For identifying endogenous class I/II HDAC inhibitors a homogenous, luminogenic HDAC I/II cell based assay was used to measure the relative activity of class I and II HDACs from cells. Wild type HCT-116 cells were used to screen Tox21 compound libraries for identifying class I/II HDAC inhibitors.
Tox21 Assay Protocol Summary: HCT-116 cells were dispensed at 1,500 per well in 5uL of culture medium into white solid bottom 1536-well plates (Greiner Bio-One, Monroe, NC) using a Multidrop Combi (Thermo Scientific, Waltham, MA) dispenser. The assay plates were incubated at 37 C and 5% CO2 for an overnight, and then 23nL of compounds dissolved in DMSO and positive control were transferred using a Pintool station (Wako, San Diego, CA). The assay plates were incubated at 37C and 5% CO2 for 2hr. After compound treatment, 4uL of CellTiter-Glo reagent (Promega Corporation, Madison, WI) was added to each well of the assay plates using Flying Reagent Dispenser (FRD, Aurora Discovery, San Diego, CA) and incubated the assay plates at room temperature for 30min. The luminescence signal was quantified using a ViewLux plate reader (Perkin Elmer, Shelton, CT).
% is set by controls: 0 for no effect and ±100 for the full control effect.

Question: For CCCC(C)C(=O)O (stereo not given), which “activity change, negative = cytotoxicity” value is on record?
Answer: 7.1% (inactive)

Question: With OC1OC[C@@H](O)[C@H](O)[C@H]1O (stereo not given in full) as the compound, how does the “activity change, negative = cytotoxicity” value read?
Answer: 5.29% (inactive)

Question: Which “activity change, negative = cytotoxicity” value does the source give for N#CCc1ccccc1[N+](=O)[O-] here?
Answer: 1.15% (inactive)

Question: Which “activity change, negative = cytotoxicity” value does the source give for CC(C)CCOC(=O)CC(C)C here?
Answer: -0.955% (inactive)

Question: Which “activity change, negative = cytotoxicity” value does the source give for CNc1ncnc2nc[nH]c12 here?
Answer: 5.49% (inactive)

Question: For OCCN1C[C@H](O)[C@@H](O)[C@H](O)[C@H]1CO, which “activity change, negative = cytotoxicity” value is on record?
Answer: 2.78% [at 42.5 µM] (inactive)

Question: For OCC(O)[C@@H](O)[C@H](O)[C@H](O)CO[C@H]1O[C@H](CO)[C@@H](O)[C@H](O)[C@H]1O (stereo not given in full), which “activity change, negative = cytotoxicity” value is on record?
Answer: -0.302% (inactive)

Question: Which “activity change, negative = cytotoxicity” value does the source give for CCCCCCCCCCCCCCCCCC(=O)OCCCCCCCCCCCCCC(C)C here?
Answer: 0.57% (inactive)

Question: With CCCOc1ccccc1-c1nc2n[nH]nc2c(=O)[nH]1 as the compound, how does the “activity change, negative = cytotoxicity” value read?
Answer: 8% [at 42.5 µM] (inactive)

Question: Which “activity change, negative = cytotoxicity” value does the source give for CC(C)CCCCCCN here?
Answer: -0.802% (inactive)

Question: With NS(=O)(=O)c1cc(C2(O)NC(=O)c3ccccc32)ccc1Cl (stereo not given) as the compound, how does the “activity change, negative = cytotoxicity” value read?
Answer: 1.73% [at 42.5 µM] (inactive)

Question: With CC1(C)SC(C)(C)SC(C)(C)S1 as the compound, how does the “activity change, negative = cytotoxicity” value read?
Answer: 1.45% (inactive)

Question: With C=CC(=O)N1CCOCC1 as the compound, how does the “activity change, negative = cytotoxicity” value read?
Answer: 7.37% (inactive)

Question: For CCCC(=O)O[C@]1(C(=O)CCl)[C@@H](C)C[C@H]2[C@@H]3CCC4=CC(=O)C=C[C@]4(C)[C@@]3(F)C(=O)C[C@@]21C, which “activity change, negative = cytotoxicity” value is on record?
Answer: -3.71% [at 42.5 µM] (inactive)

Question: With O=C1OC(=O)c2cc([N+](=O)[O-])ccc21 as the compound, how does the “activity change, negative = cytotoxicity” value read?
Answer: 3.93% (inactive)

Question: Which “activity change, negative = cytotoxicity” value does the source give for O=c1[nH]c(=O)n([C@H]2O[C@H](CO)[C@@H](O)[C@@H]2O)cc1/C=C\Br here?
Answer: 5.53% [at 42.5 µM] (inactive)

Question: Which activity change, negative = cytotoxicity does the source give for NC(=S)Nc1cccc2ccccc12 here?
Answer: -1.1% [at 8.39 µM] (inactive)

Question: For Cc1ccccc1Br, which “activity change, negative = cytotoxicity” value is on record?
Answer: 3.5% (inactive)

Question: Which “activity change, negative = cytotoxicity” value does the source give for NS(=O)(=O)c1cc2c(cc1Cl)NC(CSCc1ccccc1)=NS2(=O)=O here?
Answer: 1.63% [at 42.5 µM] (inactive)

Question: With COC(=O)C1=C(C)NC(C)=C(C(=O)OCC(C)=O)C1c1ccccc1[N+](=O)[O-] (stereo not given) as the compound, how does the “activity change, negative = cytotoxicity” value read?
Answer: 4.79% [at 42.5 µM] (inactive)

Question: Which “activity change, negative = cytotoxicity” value does the source give for CC1(C)OC(=O)Nc2ccc(Br)cc21 here?
Answer: 5.07% [at 42.5 µM] (inactive)

Question: With CC(CCO)CCCC(C)(C)O (stereo not given) as the compound, how does the “activity change, negative = cytotoxicity” value read?
Answer: -0.424% (inactive)

Question: With C[C@H]1O[C@@H](n2cc(F)c(=O)[nH]c2=O)[C@H](O)[C@@H]1O as the compound, how does the “activity change, negative = cytotoxicity” value read?
Answer: 1.56% [at 42.5 µM] (inactive)

Question: For COCc1ccc(COC)cc1, which “activity change, negative = cytotoxicity” value is on record?
Answer: 1.46% (inactive)

Question: For C[C@H](O)C(=O)Nc1c(I)c(C(=O)NC(CO)CO)c(I)c(C(=O)NC(CO)CO)c1I, which “activity change, negative = cytotoxicity” value is on record?
Answer: 0.082% [at 42.5 µM] (inactive)

Question: For CC(C)(O)Cc1ccccc1, which “activity change, negative = cytotoxicity” value is on record?
Answer: -3.65% (inactive)

Question: Which “activity change, negative = cytotoxicity” value does the source give for OCc1ccccn1 here?
Answer: 1.12% [at 42.5 µM] (inactive)

Question: For c1ccc2cnncc2c1, which “activity change, negative = cytotoxicity” value is on record?
Answer: 2.93% (inactive)

Question: Which “activity change, negative = cytotoxicity” value does the source give for CCCC(C)CO (stereo not given) here?
Answer: 3.71% (inactive)

Question: Which “activity change, negative = cytotoxicity” value does the source give for COc1ccc(COC=O)cc1 here?
Answer: 5.14% (inactive)

Question: With C[N+](C)(C)CC[N+]1(C)Cc2c(Cl)c(Cl)c(Cl)c(Cl)c2C1 as the compound, how does the “activity change, negative = cytotoxicity” value read?
Answer: 2.47% [at 42.5 µM] (inactive)

Question: For Cc1nc(-c2ccc(OCC(C)C)c(C#N)c2)sc1C(=O)O, which “activity change, negative = cytotoxicity” value is on record?
Answer: 17.4% [at 42.5 µM] (inactive)

Question: For Oc1ccc2c(c1)OC[C@@H](N1CCC(O)(c3ccc(F)cc3)CC1)[C@H]2O, which “activity change, negative = cytotoxicity” value is on record?
Answer: -7.2% [at 42.5 µM] (inactive)

Question: With OCCCCCCO as the compound, how does the “activity change, negative = cytotoxicity” value read?
Answer: 0.513% (inactive)

Question: Which “activity change, negative = cytotoxicity” value does the source give for CN(C)N=Nc1ccccc1 here?
Answer: -5.04% (inactive)

Question: Which “activity change, negative = cytotoxicity” value does the source give for C=C(C)[C@H]1CC=C(C)CC1 here?
Answer: 2.57% (inactive)

Question: Which “activity change, negative = cytotoxicity” value does the source give for O=C(O)c1ccc[n+]([O-])c1 here?
Answer: 1.51% [at 42.5 µM] (inactive)

Question: With CSc1nc(NC2CC2)nc(NC(C)(C)C)n1 as the compound, how does the “activity change, negative = cytotoxicity” value read?
Answer: 3.66% (inactive)

Question: For CC1=CC(=O)CCC1, which “activity change, negative = cytotoxicity” value is on record?
Answer: 0.934% (inactive)

Question: For NC(CS)C(=O)O (stereo not given), which “activity change, negative = cytotoxicity” value is on record?
Answer: 1.66% [at 42.5 µM] (inactive)
